Consider 40 compounds from PubChem BioAssay (NCI).

This is part of a sample that, as a whole, favours compounds with a hit. Of some 79,000 tested, about 15% had one in any assay. Unmarked numbers belong to inactive results. Calls of active or inactive are those of the source. No stated cut-off is given here; in the data, active means growth inhibition above about 70%; inactive means the rest.

The first assay is described as follows: NCI Yeast Anticancer Drug Screen. Data for the mec2-1 strain (AID 157). The conditions noted are these: S. cerevisiae mec2-1 strain, at 50.0 µM, hits give high values. The method, boiled down: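 Each compound was tested on mec2-1 yeast, a strain altered in DNA damage repair or cell cycle control. Growth inhibition is reported relative to vehicle.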
On to `CCOP(=O)(OCC)/C(C#N)=C/c1ccc(Br)cc1`, for which the growth inhibition is 94% (active).

As for `Cc1ccc(C(=O)C2C(c3ccccc3)N2C2CCCCC2)cc1` (stereo unspecified), the growth inhibition is 7.95%.

For `CN(C)c1ncnc2c1ncn2C1OC(CO)C2NP(=O)(N(CCCl)CCCl)OC21` (stereo unspecified), the growth inhibition was -1.35%.

Consider `Nc1nc(N)c(-c2ccc(Cl)c(Cl)c2)c(CCc2ccc(CNC(=O)c3cccc(S(=O)(=O)F)c3)cc2)n1`, for which the growth inhibition was 59.2%.

Turning to `C[CH2][Pb]([CH2]C)([CH2]C)[O]C(=O)COc1ccc(Cl)cc1Cl`, the growth inhibition was 95.1% (active).

As for `O=C(OCC(CCl)OC(=O)C(Cl)(Cl)Cl)C(Cl)(Cl)Cl` (stereo unspecified), the growth inhibition was 46.4%.

A further assay is described as follows: NCI Yeast Anticancer Drug Screen. Data for the sgs1 mgt1 strain (AID 161).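 Further: 0% = growth of cultures given vehicle only.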 The conditions noted are these: S. cerevisiae sgs1 mgt1 strain, at 5.0 µM (retest, dose inferred, filed as 0.5), hits give high values. In short, it runs like this: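 Inhibition of yeast growth, normalised to vehicle-treated controls, is reported for a strain bearing genetic alterations in DNA damage repair.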
With `O=[N+]([O-])c1cc[n+]([O-])c2ccccc12`, the growth inhibition was 99% (active).

Take `COc1c[c]([Hg][O]C(C)=O)c(OC)c(NC(=O)CC(C)=O)[c]1[Hg][O]C(C)=O`: the growth inhibition was 100% (active).

Consider `CN(C)c1ccc(C2N(Cc3ccc(N(CCCl)CCCl)cc3)CCCN2Cc2ccc(N(CCCl)CCCl)cc2)cc1`, for which the growth inhibition is -1%.

Consider `CC(=O)c1ccc(-[n+]2c(C)cc(-c3ccccc3)cc2C)cc1`, for which the growth inhibition was -19%.

Regarding `[O]=[Sb]([OH])([OH])[c]1ccc(NC2OC(CO)C(O)C(O)C2O)cc1` (stereo unspecified), the growth inhibition is -1%.

On to `CCC1CN1P(=O)(Oc1ccccc1)N1CC1CC` (stereo unspecified), for which the growth inhibition was -1%.

For the compound `CCN(CC)CC(=O)c1cc2ccccc2c2ccccc12`, the growth inhibition is 47%.

For the compound `O=C1CCCC1Cl` (stereo unspecified), the growth inhibition was -4%.

With `N#C[S-].[La+3].c1ccc(-c2ccccn2)nc1.c1ccc(-c2ccccn2)nc1.c1ccc(-c2ccccn2)nc1`, the growth inhibition was 46%.

Turning to `O=c1s[se]c2ccccc12`, the growth inhibition was 17%.

On to `O=C(CCl)Nc1ccc(Cl)cc1`, for which the growth inhibition was -2%.

Regarding `O=C1N[C@H]2[C@H](O)[C@H](O)[C@@H](O)[C@H](O)[C@@H]2c2cc3c(c(O)c21)OCO3`, the growth inhibition was 17%.

As to `O=C(Nc1n[c]([Hg][Cl])[c]([Hg][Cl])s1)OCc1ccccc1`, the growth inhibition was 98% (active).

For `CC[C@@]1(O)C[C@H](OC2CC(N(C)C)C(O)C(C)O2)c2c(cc3c(c2O)C(=O)c2c(O)ccc(O)c2C3=O)[C@H]1C(=O)OC` (stereo partly specified), the growth inhibition is 88% (active).

Turning to `CCCCCc1cc(O)c(CCCC)c(O)c1`, the growth inhibition is -43%.

For `NC(=O)/C=C/c1ccc([As]=O)cc1` (stereo unspecified), the growth inhibition was 0%.

Take `O=[N+]([O-])c1cccc(SC(Cl)(Cl)Cl)c1`: the growth inhibition was 31%.

On to `COc1cc(/C=C(/C)[N+](=O)[O-])ccc1O`, for which the growth inhibition was 42%.

As for `CCC[CH2][Sn]1([CH2]CCC)[O]CC(CN2CCOCC2)[O]1` (stereo unspecified), the growth inhibition is 34%.

Take `O=C1CN2CCCCC2CN1` (stereo unspecified): the growth inhibition was -59%.

`CCC[CH2][Sn]([CH2]CCC)([O]C(=O)CCC(C)=O)[O]C(=O)CCC(C)=O`: the growth inhibition is 79% (active).

As to `C[CH2][Sn]([F])([CH2]C)[CH2]C`, the growth inhibition is 9%.

On to `CN(C)CCBr`, for which the growth inhibition was 61%.

Regarding `O=[N+]([O-])c1ccc2c3c(cccc13)CC2`, the growth inhibition is 11%.

For `CC1=CC2CC(C)=C(CC[C@]3(C)CC[C@H]([C@@H](C)C(=O)O)OO3)C(C)(C)C2CC1` (stereo partly specified), the growth inhibition is 69%.

For the compound `ClC(CN1CCCCC1)C(Cl)c1ccccc1` (stereo unspecified), the growth inhibition is 5%.

For `CCOC(=O)c1ccc(N=Cc2ccc(N(CCCl)CCCl)cc2C)cc1`, the growth inhibition is 14%.

On to `CN=C(N)N/N=C(\C)c1ccc2sc3ccc(/C(C)=N/NC(N)=NC)cc3c2c1`, for which the growth inhibition is 23%.

As for `c1cc2n[pH]nc2cn1` (stereo unspecified), the growth inhibition is -2%.

Take `O=[N+]([O-])c1ccc(Br)c([N+](=O)[O-])c1`: the growth inhibition is 8%.

With `O=C(CBr)NC1CCCCC1`, the growth inhibition was 4%.

Regarding `CC(C)C12C=C3CCC4C(C)(C(=O)O)CCCC4(C)C3(CC1)OO2` (stereo unspecified), the growth inhibition is 7%.

For the compound `IC(I)=C(I)I`, the growth inhibition was 99% (active).

Turning to `Clc1ccc2c(c1)C(c1ccccc1Cl)=NCC(SCCN1CCOCC1)=N2`, the growth inhibition is 63%.

As for `CCOP(=O)(OCC)/C(C#N)=C/c1ccc(Br)cc1`, the growth inhibition is -18%.

With `Cc1ccc(C(=O)C2C(c3ccccc3)N2C2CCCCC2)cc1` (stereo unspecified), the growth inhibition is -1%.

For the compound `CN(C)c1ncnc2c1ncn2C1OC(CO)C2NP(=O)(N(CCCl)CCCl)OC21` (stereo unspecified), the growth inhibition is -3%.

In the case of `Nc1nc(N)c(-c2ccc(Cl)c(Cl)c2)c(CCc2ccc(CNC(=O)c3cccc(S(=O)(=O)F)c3)cc2)n1`, the growth inhibition is 7%.

As for `C[CH2][Pb]([CH2]C)([CH2]C)[O]C(=O)COc1ccc(Cl)cc1Cl`, the growth inhibition is 3%.

On to `O=C(OCC(CCl)OC(=O)C(Cl)(Cl)Cl)C(Cl)(Cl)Cl` (stereo unspecified), for which the growth inhibition was -31%.
